Screening results from PubChem.
Shown are actives, neighbours in structure and some others; about 8.3% of the full set was active somewhere.
HCV inh – blocks hepatitis C virus | Huh7.5.1 HCVcc-Cre infection, luciferase reporter, 44 h | 3.4% of 340,000 active | Potency, µM (highest dose often 41.8 µM), without a hit: at the highest dose activity change, negative = inhibition, hits mostly inhibitors; further: potency means the concentration at half of the fitted maximal effect
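Cells seeded at 1,000/well and cultured 4 h, then compounds added followed by HCVcc-Cre virus (~0.5 moi). After 44 h further culture, luciferase substrate was added, plates held 15 min at room temperature, and luminescence read for 15 sec.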
Giardia FBPA inh – blocks Giardia fructose-bisphosphate aldolase activity; purified Giardia FBPA; A8B2U2; AID 2451; Potency, µM (highest dose often 59.6 µM), without a hit: top-dose activity, negative = inhibition, actives largely listed as inhibitors; 0.71% of 290,000 active; further: potency means the concentration at half of the fitted maximal effect; nearly all actives have a fitted effect of over 55% in size
Target sequence (A8B2U2 whole entry, looked up): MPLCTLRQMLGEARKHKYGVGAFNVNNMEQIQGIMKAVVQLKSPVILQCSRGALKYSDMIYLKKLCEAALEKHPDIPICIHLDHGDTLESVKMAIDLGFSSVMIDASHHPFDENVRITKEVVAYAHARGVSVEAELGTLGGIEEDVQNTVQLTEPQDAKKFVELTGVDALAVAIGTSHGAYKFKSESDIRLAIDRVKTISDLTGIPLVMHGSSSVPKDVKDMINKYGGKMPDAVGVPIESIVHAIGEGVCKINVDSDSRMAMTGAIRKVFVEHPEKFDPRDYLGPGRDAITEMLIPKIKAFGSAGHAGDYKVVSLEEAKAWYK
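40 nM FBPA preincubated 10 min at RT with compound (up to 57.5 uM final), then substrate plus GAPDH/TPI/NAD/arsenate coupling and diaphorase/resazurin added. Fluorescence read after 20 min at RT, 525/598 nm.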
FMDV inh – antivirals against foot and mouth disease virus; FMDV antiviral cell-based qHTS; Potency, µM (doses to about 57.9 µM), without a hit: at the highest dose activity change, negative = inhibition, usual class: inhibitors; 1.2% of 410,000 active; calls by dose curve; tested in HEK293T cells; further: read-out not given here; potency means the concentration at half of the fitted maximal effect; nearly all actives have a fitted effect of over 45% in size
HCMV antiviral – human cytomegalovirus inhibition; activity change, negative = inhibition, % at 57.5 µM; 4.5% of 410,000 active; HFF cells, HCMV-luciferase reporter, 72 h; stronger effect = lower value; in the data active means activity change below about -60%; inconclusive means no clear call, values can overlap the other calls; inactive means above about -39%
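Inhibition of viral replication was scored as loss of reporter luminescence in HFFs infected with HCMV-luciferase (MOI 1 PFU/cell) for 72 h; compounds tested at 2 doses, normalized to buffer and Salinomycin controls.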
MARV entry inh – inhibitors of Marburg virus binding or cell entry; Marburg virus pseudotyped entry inhibition, cell reporter; Potency, µM (titrated, usually from 37.8 µM), for the others: at the top dose activity change, negative = inhibition, most hits filed as inhibitors; 1.8% of 300,000 active; calls by dose curve; tested in HEK293 cells; further: potency means the concentration at half of the fitted maximal effect
LASV entry inh – Lassa virus entry inhibition. AID 540256. Lassa virus pseudotype entry inhibition, cell reporter. 1.2% of 300,000 active. Potency, µM (series often up to 37.9 µM), for inactives: top-dose activity change, negative = inhibition, actives largely listed as inhibitors; calls by dose curve; tested in HEK293 cells; further: potency means the concentration at half of the fitted maximal effect; nearly all actives have a fitted effect of over 50% in size
An asterisk follows results filed as active; [ ] = remark or other dose. Unless noted, the call rests on the fitted dose curve; in most records, active means well fitted curve in the direction sought with a large enough effect; inconclusive means small, poorly fitted or top-dose-only effect, or another doubt; inactive means no such curve, though single readings can be large; an effect the other way counts as inactive or inconclusive. On the % scale 0 is the no-effect control and ±100 the full control effect.

Results for O=C1COCc2ccc(-c3cccc(CO)c3)cc2N1CCc1ccccc1 ?
HCMV antiviral: -4

Results for COc1ccc(-c2cn3nc(N4CCCC(C(=O)Nc5cc(C)ccc5C)C4)sc3n2)cc1 (centres undefined) ?
FMDV inh: -11%; HCMV antiviral: 0; LASV entry inh: 38%[46.1 µM]

How did Cc1ccc2c(c1)c1c(n2CC(O)CN2CCCCCC2)CCCC1 (centres undefined) do in these assays?
HCV inh: 10µM*; Giardia FBPA inh: -21%; FMDV inh: -28%; HCMV antiviral: -77*; MARV entry inh: 6.3µM*; LASV entry inh: inconclusive

Results for c1cc2c(cc1Nc1nc(-c3ccc4c(c3)OCO4)cs1)OCCO2 ?
HCV inh: -20%; Giardia FBPA inh: -25%; FMDV inh: 16%; HCMV antiviral: 17; MARV entry inh: 14%; LASV entry inh: inconclusive

Results for Cc1ccc(C2(CCNS(=O)(=O)c3ccc(C)cc3)CCOC(C(C)C)C2)cc1 (centres undefined) ?
HCV inh: -9%; Giardia FBPA inh: -6%; FMDV inh: -3%; HCMV antiviral: -22; MARV entry inh: 6.5µM*; LASV entry inh: inconclusive

What do the screens show for `COCCNC(=O)/C(C#N)=C/c1cccc(/C=C(\C#N)C(=O)NCCOC)c1`?
HCV inh: 10µM*; Giardia FBPA inh: -4%; FMDV inh: 14µM*; HCMV antiviral: -68*; MARV entry inh: inconclusive; LASV entry inh: inconclusive

Results for CCOc1ccccc1NC(=O)Cn1nnc(-c2ccc(OCC)c(OCC)c2)n1 ?
HCV inh: 8.9µM*; Giardia FBPA inh: 1%; HCMV antiviral: 11; MARV entry inh: inconclusive; LASV entry inh: inconclusive

What do the screens show for `Cc1ccc(-c2cc(C(=O)N3CCOCC3)no2)cc1`?
HCV inh: 13%; Giardia FBPA inh: 7%; FMDV inh: -68%; HCMV antiviral: -61*; MARV entry inh: 2µM*

What do the screens show for `O=C(Nc1ccc2c(c1)CCCN2C(=O)c1cccs1)c1c(F)cccc1Cl`?
HCV inh: inconclusive; Giardia FBPA inh: -7%; FMDV inh: inconclusive; HCMV antiviral: -79*

How did O=C(NCC(O)c1ccccc1)c1ccc(Cl)c(S(=O)(=O)N2CCCCC2)c1 (centres undefined) do in these assays?
HCV inh: 10µM*; Giardia FBPA inh: 6%; FMDV inh: -13%; HCMV antiviral: inconclusive; MARV entry inh: -22%[46.1 µM]; LASV entry inh: -24%[46.1 µM]

What do the screens show for `COc1cc(OC)c(NC(=O)CN(C)S(=O)(=O)c2ccc3c(c2)CCCC(=O)N3)cc1Cl`?
FMDV inh: 0%; HCMV antiviral: -28; LASV entry inh: 5%[46.1 µM]

How did COC(=O)c1ccccc1NC(=O)c1ccc(-c2nc(COc3ccccc3)c(C)o2)cc1 do in these assays?
FMDV inh: -9%; HCMV antiviral: -1; LASV entry inh: 4%[46.1 µM]

What do the screens show for `CC1Cn2c(C(=O)NCc3cccc(Br)c3)cc3cccc(c32)S1` (centres undefined)?
FMDV inh: -19%; HCMV antiviral: 0; LASV entry inh: 10%[46.1 µM]

How did COc1cc(OC)cc(-c2cc3c(Nc4ccc(OC)nc4)nccc3n2C)c1 do in these assays?
HCMV antiviral: -31

How did Cc1ccc(/C=N/NC(=O)CSc2nnc(-c3ccc(Cl)cc3)n2-c2ccc(Cl)cc2)o1 do in these assays?
HCV inh: inconclusive; Giardia FBPA inh: 5%; FMDV inh: inconclusive; HCMV antiviral: inconclusive; MARV entry inh: inconclusive; LASV entry inh: inconclusive

What do the screens show for `COC(=O)c1ccc(/C=C/C(=O)c2ccc(OC)c(OC)c2)cc1`?
HCV inh: inconclusive; Giardia FBPA inh: 2%; FMDV inh: -21%; MARV entry inh: -2%; LASV entry inh: -22%

What do the screens show for `NC(=O)c1cccc2cc3ccccc3cc12`?
HCV inh: 11µM*; Giardia FBPA inh: -2%; FMDV inh: 14%; HCMV antiviral: inconclusive; MARV entry inh: -13%[46.1 µM]; LASV entry inh: inconclusive

What do the screens show for `CCOc1ccc2ncc(S(=O)(=O)c3ccc(C)cc3)c(N3CCC4(CC3)OCCO4)c2c1`?
HCV inh: inconclusive; Giardia FBPA inh: -1%; FMDV inh: -22%; HCMV antiviral: -90*; MARV entry inh: inconclusive; LASV entry inh: inconclusive
